Compounds without any hit were thinned out: in the full panel of roughly 83,000, 20% have a hit.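 Single-concentration screen, 48 h exposure, 96-well plates. Endpoint: percent growth. Below 10 = active.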 Values without a mark were called inactive. Activity calls are given as the source filed them.
What follows are compounds tested on IGROV1 ovarian (assay: NCI-60 one-dose screen, 48 h (100 = growth as untreated, 0 = no growth, -100 = all killed)). Details: 10 µM unless noted.
Protocol: Growth inhibition of the IGROV1 human tumor cell line is measured as a screen for anti-cancer activity. Cells are grown in 96 well plates and exposed to the test compound for 48 hours. Compounds are tested at a single concentration, which is 10^-5 M for most compounds. The reported endpoint is percent growth (GI% or GIPRCNT), where numbers from 0 - 100% represent growth inhibition, and numbers from -100% - 0 represent cell death. For example, a value of 40 represents 60% growth inhibition. A value of 0 means no net growth occurred over the course of the experiment. A value of -40 indicates 40% of cells at the beginning of the experiment died by the end of the experiment. A value of -100 means all cells are dead at the end of the experiment.
NCI-60 Human Tumor Cell Lines Screen was performed using the standard one-dose NCI protocol, which is described in more detail at https://dtp.cancer.gov/discovery_development/nci-60/default.htm.
Compounds with GIPRCNT values below 10 were considered active. Activity score was based on GIPRCNT using the following formula: […]
Score is 0 for GIPRCNT values of 100 or above, 50 for GIPRCNT values of 0, and 100 for GIPRCNT values of -100.

Question: For `C=CCOC(=O)Nc1cccn([C@H](Cc2ccccc2)C(=O)NCCC(C)C)c1=O`, which growth is on record?
Answer: 106%

Question: `COc1cc2oc(-c3cccc(NC(=O)c4ccccc4)c3)cc(=O)c2c(OC)c1OC` was tested. Which growth did it give?
Answer: 78.4%

Question: With `O=C(/C=C/c1ccccc1)Nc1ncc(Cc2ccccc2Cl)s1` as the compound, how does the growth read?
Answer: 31.5%

Question: Which growth does the source give for `C=C1C(=O)O[C@H]2[C@H]1CC/C(COC(=O)NCc1ccc(Cn3c(=O)sn(CCCCC)c3=O)cc1)=C\CC[C@@]1(C)O[C@@H]21` here?
Answer: 24.1%

Question: `CCOC(=O)C#Cc1c(C(=O)OCC)nnn1Cc1ccc([N+](=O)[O-])cc1` was tested. Which growth did it give?
Answer: 89.6%

Question: For `O=C1C(=O)N(Cc2ccc(-c3ccccc3)cc2)c2ccc(OC(F)(F)F)cc21`, which growth is on record?
Answer: 36%

Question: How did the growth turn out when `CS(=O)(=O)c1ccc(-c2cnn3ccc(-c4cccc(S(=O)(=O)C5CC5)c4)nc23)cc1` was run?
Answer: 13.1%

Question: `O=C(/C=C/c1ccco1)Nc1ncc(Cc2cccc(C(F)(F)F)c2)s1` was tested. Which growth did it give?
Answer: 4.48% (active)

Question: `COc1ccc(C2=C(Br)C(=O)c3nc(C)ccc3C2=O)cc1` was tested. Which growth did it give?
Answer: 87.5%

Question: How did the growth turn out when `Cc1c2cnccc2c(C)c2c1c1cc(C#N)ccc1n2C` was run?
Answer: -11.4% (active)

Question: With `O=C(CN1CCCCC1)Nc1nc(-c2cc3ccccc3oc2=O)cs1` as the compound, how does the growth read?
Answer: 92.9%

Question: `COc1cc(-c2csc(NC(=O)c3ccc(N4CCOCC4)c(C(F)(F)F)c3)n2)cc(OC)c1OC` was tested. Which growth did it give?
Answer: 29.5%

Question: Which growth does the source give for `CCc1ccccc1-n1c(-c2ccc(OC)cc2)cc(-c2ccc(OC)cc2)c(C#N)c1=O` here?
Answer: 85.5%

Question: Which growth does the source give for `CCn1c(SCC(=O)N/N=C(\C)c2ccc(Cl)cc2)nc2c1c(=O)n(C)c(=O)n2C` here?
Answer: 96.5%

Question: For `COc1cc(-c2cncn2-c2ccc(-c3nc4ccc(F)cc4s3)cc2)ccc1F`, which growth is on record?
Answer: 52.8%

Question: How did the growth turn out when `CN1CCN(C(=O)c2ccc(NC(=O)c3cc4c(nn3)NCCN4Cc3cc(Cl)ccc3Cl)cc2)CC1` was run?
Answer: 81.3%

Question: How did the growth turn out when `O=S(=O)(Nc1cc(F)cc(Cl)c1)c1ccc(-c2cnc(C3CC3)o2)cc1` was run?
Answer: 30%

Question: For `CCCNC(=O)Nc1ccc2cc3ccc(NC(=O)NCCC)cc3nc2c1`, which growth is on record?
Answer: 34.4%

Question: How did the growth turn out when `CCOC(=O)C/C(=N\Nc1cc(=O)[nH]c2ccc(Br)cc12)C(=O)OCC` was run?
Answer: 82.6%

Question: With `Cc1cc(N2CCN(CCNc3ccnc4cc(Cl)ccc34)CC2)nc(N2CCOCC2)n1` as the compound, how does the growth read?
Answer: 66%

Question: For `CC(=O)O[C@@H]1C[C@]2(C(C)C)O[C@@]1(C)[C@@H]1CCC(C)=C1[C@@H]2OC(=O)/C=C/c1ccccc1`, which growth is on record?
Answer: 94.9%

Question: `Oc1c(I)cc(I)cc1CNCCN(Cc1ccccn1)Cc1ccccn1` was tested. Which growth did it give?
Answer: -66.3% (active)

Question: `CCSC(SCC)c1ccc(Cl)cc1` was tested. Which growth did it give?
Answer: 117%

Question: `C=C1C(=O)O[C@H]2[C@H]1CC/C(COC(=O)C(=O)c1cn(C)c3ccc(Cl)cc13)=C\CC[C@@]1(C)O[C@@H]21` was tested. Which growth did it give?
Answer: -72.1% (active)

Question: `COc1ccc(/C=C/C(=O)c2cc3c(N)c(C(=O)Nc4cccc5ccccc45)sc3nc2C)cc1` was tested. Which growth did it give?
Answer: 70.4%

Question: `Nc1ncc(-c2ccc3ncnc(Nc4cccc(Cl)c4)c3c2)cn1` was tested. Which growth did it give?
Answer: 5.88% (active)

Question: Which growth does the source give for `Cc1nc2sc(C(=O)Nc3ccc(Br)cc3)c(N)c2cc1C(O)c1ccccc1` (stereo not given) here?
Answer: 75.1%

Question: For `O=C(Nc1cccc(-c2ccc(N3CCOCC3)nn2)c1)Nc1cccc(C(F)(F)F)c1`, which growth is on record?
Answer: 97.1%

Question: `COc1cc(NS(=O)(=O)c2ccc(-c3cnc(C4CC4)o3)cc2)ccc1F` was tested. Which growth did it give?
Answer: 24.6%

Question: How did the growth turn out when `CC(C)Cn1cnc2c(=O)[nH]c(N)nc21` was run?
Answer: 104%

Question: With `O=[N+]([O-])c1cccc(-c2nc3cc4nc5ccccc5[nH]c4cc3n2)c1` as the compound, how does the growth read?
Answer: 99.1%

Question: For `O=C(c1ccccc1)c1ccc(C2CCCCC2)cc1`, which growth is on record?
Answer: 100%

Question: Which growth does the source give for `COc1ccc(C2CC(c3ccc(Nc4nc(Nc5ccccc5)nc(Nc5ccccc5)n4)cc3)=NN2C(C)=O)cc1` (stereo not given) here?
Answer: 118%

Question: Which growth does the source give for `O=C(Nc1ccc(Oc2cccc(Cl)c2)c(Cl)c1)c1cnccn1` here?
Answer: 27%

Question: Which growth does the source give for `C=C(C)[C@@H]1CC[C@]2(C(=O)N3CCOCC3)CC[C@]3(C)[C@H](CC[C@@H]4[C@@]5(C)C/C(=C/c6ccncc6)C(=O)C(C)(C)[C@@H]5CC[C@]43C)[C@@H]12` here?
Answer: 71.1%

Question: `Clc1ccc(/C=N\N=C\c2ccc(Cl)c(Cl)c2)cc1Cl` was tested. Which growth did it give?
Answer: 79.5%

Question: With `CCOc1ccccc1Cn1ccnc1CCc1c(Cl)c(O)cc(O)c1C(=O)OC` as the compound, how does the growth read?
Answer: 94.8%

Question: With `COc1ccc(-c2nc3c(ncc4ccc(=O)[nH]c43)s2)cc1` as the compound, how does the growth read?
Answer: 67.5%

Question: `O=C(Cn1cc(CSc2nc3ccccc3o2)nn1)Nc1ccc(F)cc1F` was tested. Which growth did it give?
Answer: 114%

Question: Which growth does the source give for `N#Cc1ccc2c(c1)C(=O)c1c-2n(CCCN)c(=O)c2cc([N+](=O)[O-])ccc12` here?
Answer: -95.6% (active)

— PubChem BioAssay (NCI)
